A selection: hits, their analogues and other compounds. The true share with any hit is near 3.1%.
ARNT-TACC3 inh = disruptors of ARNT/TACC3 protein interaction, primary screen, biochemical, AlphaScreen, single concentration; Transforming acidic coiled-coil-containing protein 3 (Homo sapiens), Q9Y6A5; AlphaScreen His-ARNT PAS-B/GST-TACC3 binding, luminescence; TACC3 fragment carries E629A point mutation; inhibition, % at 9.99 µM; 390,000 compounds, 0.66% hits; AID 623870, 2012;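 active = mean inhibition of replicates at least 50% and at least half of replicates each reaching 50%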;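 also: 0% = complete ARNT plus TACC3 wells and 100% = ARNT alone without TACC3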
HSF1 activator = HSF-1 activators, primary screen, NIH3T3-HGL cells, MG132 stress, luminescence, single point | NIH3T3-HGL HSF-1 luciferase reporter, 8 h; 100% = twice DMSO control signal | activation, % at 9 µM | 300,000 compounds, 1.7% hits | AID 504408, 2011;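 active = mean replicate activation of at least 50% with a set share of replicates each reaching 50%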;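 also: 0% = median of the neutral control wells and 100% = twice that signal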
HSP90 refold inh = HSP90 inhibitors, primary screen, cell lysate, luminescence | inhibition, % at 5.6 µM | 290,000 compounds, 0.91% hits | Heat shock protein HSP 90 (rabbit reticulocyte lysate; luciferase refolding) | AID 1789, 2009 | Rabbit reticulocyte lysate, luciferase refolding luminescence, 3 h;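 active = inhibition above the screen-wide mean plus 3 SD, computed separately per campaign, cut at about 16% in these data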;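 also: 0% = DMSO wells and 100% = 60 µM geldanamycin wells; inhibitors lower the luminescence because luciferase stays unfolded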
HIF act = HIF pathway transcriptional activators, primary screen, cell-based, U2OS HRE-luciferase, luminescence. U2OS HRE-luciferase reporter; normalized: DMSO 0%, desferrioxamine 100%. activation, % at 7.5 µM (by protocol). 300,000 compounds, 0.32% hits. AID 1910, 2009;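 active = mean activation of at least 10% of the iron chelator positive control signal, with at least half of replicates also reaching 10%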
HSF1 inh = HSF1 inhibitors in luciferase reporter cells, primary screen, cell-based, NIH3T3, luminescence | activity change, negative = inhibition, % at 7.5 µM (by protocol) | 300,000 compounds, 0.77% hits | AID 2098, 2009 | NIH3T3-HGL HSE-luciferase, MG132-induced, luminescence 8 h; active compounds read low;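 active = more than half of replicate wells show activity change below -50%, luminescence cut by over half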;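 also: luciferase reports HSF-1 transcriptional activity via heat shock element; 0% = median of DMSO wells and -100% = zero luminescence signal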
Active calls of the source: *; ? = inconclusive; . = not tested or not shown.

SMILES | ARNT-TACC3 inh | HSF1 activator | HSP90 refold inh | HIF act | HSF1 inh
Cc1ccc(/C=C2\Oc3cc(OC(=O)N4CCOCC4)ccc3C2=O)cc1 | 13 | 92* | 1 | 0 | 32
COc1ccc(-c2c(C)nn3c(-c4ccccc4)cc(C)nc23)cc1 | 9 | -1 | 2 | 0 | 1
N#CCc1c(C#N)c(N)nc(N2CCN(S(=O)(=O)c3ccccc3F)CC2)c1C#N | -5 | 173* | 1 | -1 | 133
CC(C)NC(=O)Nc1ccc2c(c1)C(=O)N([C@@H](C)CO)C[C@@H](C)[C@@H](CN(C)C(=O)CCC(F)(F)F)OCCCC[C@@H](C)O2 | 0 | . | . | . | .
CC(C)CSc1nnc2c(n1)[nH]c1ccccc12 | 5 | 59* | 0 | 3 | 22
COc1cccc(-c2cc(C(=O)N3CCCCCC3)no2)c1 | -8 | 13 | 15 | -1 | 7
c1ccc(CSc2ccc(-c3ccco3)nn2)cc1 | -5 | 9 | -1 | 2 | 11
CCOC(=S)SCC(=O)Nc1nccs1 | -10 | 115* | -5 | 0 | 84
O=C(NCc1ccccn1)C(=O)N/N=C/c1ccccc1O | 64* | 1 | 8 | 0 | 0
CN(C)C(=O)C[C@@H]1C[C@@H]2c3cc(NS(=O)(=O)c4ccc(F)cc4)ccc3O[C@@H]2[C@H](CO)O1 | -5 | . | . | . | .
CCCCNC(=S)NNc1c(Cl)cc(Cl)cc1Cl | 0 | -78 | 4 | 0 | -72*
COc1ccc(NC(=O)N(C)C[C@@H]2Oc3ccc(NC(=O)CCN4CCOCC4)cc3C(=O)N([C@H](C)CO)C[C@H]2C)cc1 | 5 | . | . | . | .
CCC(=O)N1CC[C@@H]2[C@H](CO)Nc3ccc(-c4ccccc4)cc3[C@@H]21 | 7 | . | . | . | .
O=C(NC1CC1)c1sc2cc(Cl)ccc2c1Cl | -7 | 42 | . | 2 | 19
CCN(C(=O)c1cccc(S(=O)(=O)N2CCCCC2)c1)C1CCS(=O)(=O)C1 (stereo not given) | -4 | 57* | . | 1 | 28
O=C(NN/C(=N/S(=O)(=O)c1ccc(Cl)cc1)c1ccccc1)c1cccc(Cl)c1 | -5 | 52* | 0 | 2 | 16
CCCOC(=O)c1ccc(-c2ccc(C=O)o2)cc1 | 0 | 66* | 36* | 2 | 29
COc1ccc(C(=S)Nc2ccc(N(C)C)cc2)cc1 | 4 | 60* | 0 | 1 | 29
Cc1ccc(O)c(-c2cc(-c3ccccc3[N+](=O)[O-])[nH]n2)c1 | -5 | 59* | -4 | 2 | 42
Cc1ccc(C(=O)N2CCc3ccccc32)cc1 | 3 | 66* | 0 | 2 | 23
N#CC1=C(N)Oc2c(ccc3ccccc23)C1c1ccsc1 (stereo not given) | 0 | 65* | -9 | 3 | 45
COCc1nc2sc3c(c2c(=O)[nH]1)CCCC3 | -10 | -5 | 0 | 0 | 1
CC1CCc2sc(C(=O)NCC(C)(C)N3CCOCC3)cc2C1 (stereo not given) | 4 | 24 | . | 0 | 4
CN(/C(=N\S(=O)(=O)c1ccccc1)C(F)(F)F)c1ccccc1 | 3 | -64 | 1 | 0 | -56*
O=C(O)CC1S/C(=N/N=C/C=C/c2ccccc2[N+](=O)[O-])NC1=O (stereo not given) | 34* | 0 | -1 | 0 | -3
SMILES | ARNT-TACC3 inh | HSF1 activator | HSP90 refold inh | HIF act | HSF1 inh
O=C(C[C@@H]1CC[C@@H](NC(=O)Nc2ccc(C(F)(F)F)cc2)[C@H](CO)O1)NCc1cc(F)cc(F)c1 | -2 | . | . | . | .
COc1ccc(S(=O)(=O)N(C)C[C@H]2OCCCC[C@@H](C)Oc3ccc(NS(=O)(=O)c4cn(C)cn4)cc3C(=O)N([C@H](C)CO)C[C@@H]2C)cc1 | -6 | . | . | . | .
COc1ccc(S(=O)(=O)Nc2ccc3c(c2)C(=O)N([C@H](C)CO)C[C@@H](C)[C@@H](CN(C)C(=O)Nc2ccc(C(F)(F)F)cc2)OCCCC[C@@H](C)O3)cc1 | 7 | . | . | . | .
COc1ccc(Br)cc1C1NC(=O)c2c(sc3c2CCN(C)C3)N1 (stereo not given) | 1 | . | . | . | .
Cc1[nH]c2ccccc2c1C(=O)/C=C/c1ccccc1 | 3 | 70* | -7 | 2 | 39
CCn1c(SCC(=O)NC(=O)NCc2ccco2)nnc1-c1cccs1 | 0 | 1 | 2 | 0 | -1
O=C(O)CCNS(=O)(=O)c1ccccc1C(F)(F)F | -6 | -68 | 0 | 0 | -60*
CN(C)CCN(C(=O)c1ccc2c(c1)OCCO2)c1nc2ccc(Cl)cc2s1 | 46* | -1 | 2 | 3 | -4
CCOc1ccc(/C=N/N2C(=O)C(CC(=O)Nc3ccc(F)cc3F)SC2=NC)cc1OC (stereo not given) | 2 | 60* | 1 | 0 | 22
CCN1/C(=C/C=C/c2oc3ccc(-c4ccccc4)cc3[n+]2CC)Oc2ccc(-c3ccccc3)cc21 | -26 | 103* | 7 | -4 | 62
C[C@@H]1CN([C@H](C)CO)S(=O)(=O)c2ccc(Br)cc2O[C@@H]1CN(C)C(=O)C1CC1 | -6 | . | . | . | .
COc1ccc(N2CCN(C(=O)Cc3ccc(C)cc3)CC2)cc1 | 7 | 39 | -2 | 0 | 12
CCC(=O)N1[C@H](C(=O)N2CCc3ccccc3C2)[C@@H](CO)[C@@H]2Cn3c(cccc3=O)[C@@H]21 | -6 | . | . | . | .
O=C(C[C@H]1C[C@@H]2c3cc(NC(=O)C4CCC4)ccc3O[C@@H]2[C@H](CO)O1)NCC1CC1 | 12 | . | . | . | .
Cc1ccc(C)c(NC(=O)c2nnn(Cc3ccccc3)c2N)c1 | -3 | 5 | -1 | -1 | -3
O=C(COc1ccc(S(=O)(=O)N2CCOCC2)cc1)N1CCOCC1 | -2 | . | . | . | .
Nc1ccc2oc3ccccc3c2c1 | -2 | -9 | 16* | -38 | -22
CCOC(=O)c1c(C)nc2c3ccccc3ccn12 | 3 | ? | 0 | 1 | 19
Clc1ccccc1-c1ncc2ccccn12 | -4 | 168* | 0 | 3 | 129
O=C(NNC(=S)NC(=O)c1cccnc1)c1ccc(Cl)cc1 | -10 | 24 | 1 | 0 | 0
CCOc1ccccc1CNCCNC(=O)c1nonc1N | 9 | 1 | 16* | 1 | 0
CCNC(=O)C[C@@H]1CC[C@H](NC(=O)C2CCOCC2)[C@@H](CO)O1 | -1 | . | . | . | .
COc1ccc(C(=O)NC(=S)NCCO)cc1Br | -4 | -74 | -3 | 0 | -68*

Screens (PubChem)
